Measured values as given in PubChem BioAssay AID1159580 (chemical genetic matrix, 2015).
“And” between values parts separate entries of the source, which are not always exact repeats. Equal values may be shown once. Out of some 5,500 compounds screened, about 2,000 (36%) were called active. Another 18% or so got no clear call; they are omitted. No stated cut-off is given here; in the data, active means normalized growth mostly below about 0.91 (no sharp cut-off); inconclusive means no clear call, values can overlap the other calls; inactive means mostly above about 0.92. This is one part of the list.

Experiment: chemical genetic growth profiling, strain panel (AID 1159580);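 further: tested at 20 µM; growth read once vehicle control cultures reached saturation at 30 °C; 1 = growth at the plate median or of vehicle wells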
Details: S. cerevisiae deletion strains, growth OD
[1] = locus YBR229C, strain ROT2, stronger effect = lower value
[2] = locus YDL101C, strain DUN1, stronger effect = lower value
[3] = locus YDL134C, strain PPH21, stronger effect = lower value
[4] = locus YEL061C, strain CIN8, stronger effect = lower value
[5] = locus YGR078C, strain PAC10, stronger effect = lower value
[6] = locus YGR229C, strain SMI1, stronger effect = lower value
[7] = locus YHR030C, strain SLT2, stronger effect = lower value
[8] = locus YJR043C, strain POL32, stronger effect = lower value
[9] = locus YJR075W, strain HOC1, stronger effect = lower value
[10] = locus YLR039C, strain RIC1, stronger effect = lower value
[11] = locus YLR262C, strain YPT6, stronger effect = lower value
[12] = locus YMR307W, strain GAS1, stronger effect = lower value
[13] = locus YNL153C, strain GIM3, stronger effect = lower value
[14] = locus YPL055C, strain LGE1, stronger effect = lower value

Measured: normalized growth

CCCc1ncc(C[n+]2ccccc2C)c(N)n1
inactive: locus YAL021C, strain ccr4, stronger effect = lower value 0.94 | locus YAL026C, strain drs2, stronger effect = lower value 0.999 | locus YAL030W, strain snc1, stronger effect = lower value 0.991 | locus YBL061C, strain skt5, stronger effect = lower value 0.976 | locus YBR009C, strain hhf1, stronger effect = lower value 1.03 | locus YBR021W, strain FUR4, stronger effect = lower value 1.06 | locus YBR023C, strain chs3, stronger effect = lower value 0.999 | locus YBR171W, strain sec66, stronger effect = lower value 0.969 | [1] 1 | locus YBR231C, strain swc5, stronger effect = lower value 0.966 | locus YBR279W, strain paf1, stronger effect = lower value 1.01 | locus YCL011C, strain gbp2, stronger effect = lower value 1 | locus YCL016C, strain dcc1, stronger effect = lower value 1.01 | locus YCL029C, strain bik1, stronger effect = lower value 1 | locus YCL069W, strain vba3, stronger effect = lower value 0.981 | locus YCR088W, strain abp1, stronger effect = lower value 0.992 | locus YDL005C, strain med2, stronger effect = lower value 0.929 | locus YDL035C, strain GPR1, stronger effect = lower value 1.01 | locus YDL040C, strain nat1, stronger effect = lower value 0.967 | locus YDL074C, strain BRE1, stronger effect = lower value 0.99 | [2] 1 | [3] 0.996 | locus YDL185W, strain tfp1, stronger effect = lower value 1.01 | locus YDL192W, strain arf1, stronger effect = lower value 0.999 | locus YDR001C, strain nth1, stronger effect = lower value 0.987 | locus YDR069C, strain doa4, stronger effect = lower value 0.983 | locus YDR101C, strain arx1, stronger effect = lower value 1.01 | locus YDR137W, strain rgp1, stronger effect = lower value 0.998 | locus YDR159W, strain sac3, stronger effect = lower value 0.995 | locus YDR162C, strain NBP2, stronger effect = lower value 1.01 | locus YDR195W, strain ref2 0.932 | locus YDR297W, strain sur2, stronger effect = lower value 0.999 | locus YDR318W, strain mcm21, stronger effect = lower value 0.995 | locus YDR334W, strain swr1, stronger effect = lower value 0.992 | locus YDR335W, strain msn5, stronger effect = lower value 0.99 | locus YDR388W, stronger effect = lower value 0.997 | locus YDR392W, strain spt3, stronger effect = lower value 1.08 | locus YDR502C, strain sam2, stronger effect = lower value 0.993 | locus YEL003W, strain gim4, stronger effect = lower value 0.983 | locus YEL037C, strain rad23, stronger effect = lower value 0.984 | locus YEL061C, strain CIN8 (second series), stronger effect = lower value 0.988 | [4] 1 | locus YER015W, strain faa2, stronger effect = lower value 0.992 | locus YER016W, strain bim1, stronger effect = lower value 1.02 | locus YER110C, stronger effect = lower value 0.99 | locus YER111C, strain swi4, stronger effect = lower value 0.983 | locus YER155C, strain BEM2 (second series), stronger effect = lower value 0.975 | locus YER155C, strain BEM2, stronger effect = lower value 0.991 | locus YER167W, strain BCK2, stronger effect = lower value 0.991 | locus YFR010W, strain ubp6, stronger effect = lower value 0.99 | locus YGL078C, strain dbp3, stronger effect = lower value 0.988 | locus YGL086W, strain mad1, stronger effect = lower value 0.984 | locus YGL167C, strain pmr1, stronger effect = lower value 0.961 | locus YGL173C, strain kem1, stronger effect = lower value 0.947 | locus YGL227W, strain vid30, stronger effect = lower value 0.988 | locus YGL240W, strain doc1, stronger effect = lower value 0.96 | locus YGL248W, strain PDE1, stronger effect = lower value 0.983 | locus YGL253W, strain hxk2, stronger effect = lower value 1.01 | [5] 0.983 | locus YGR135W, strain pre9, stronger effect = lower value 0.984 | [6] 0.997 | locus YGR252W, strain gcn5, stronger effect = lower value 0.967 | locus YHR013C, strain ard1, stronger effect = lower value 0.986 | locus YHR027C, strain rpn1, stronger effect = lower value 0.997 | [7] 1 and 1.11 | locus YHR079C, strain IRE1 (second series), stronger effect = lower value 0.998 | locus YHR079C, strain IRE1, stronger effect = lower value 1.04 | locus YHR094C, strain hxt1, stronger effect = lower value 0.994 | locus YHR129C, strain ARP1, stronger effect = lower value 1 | locus YHR142W, strain chs7, stronger effect = lower value 0.976 | locus YHR200W, strain rpn10, stronger effect = lower value 0.995 | locus YIL066C, strain RNR3, stronger effect = lower value 1.02 | locus YIL073C, strain SPO22, stronger effect = lower value 0.975 | locus YIL125W, strain kgd1, stronger effect = lower value 0.986 | locus YIR030C, strain dcg1, stronger effect = lower value 1.02 | locus YJL092W, strain hpr5, stronger effect = lower value 0.959 | locus YJL095W, strain BCK1 (second series), stronger effect = lower value 0.95 | locus YJL095W, strain BCK1, stronger effect = lower value 1.03 and 1.04 | locus YJL115W, strain asf1, stronger effect = lower value 0.981 | locus YJL129C, strain trk1, stronger effect = lower value 0.966 | locus YJL134W, strain LCB3, stronger effect = lower value 1.01 | locus YJL154C, strain vps35, stronger effect = lower value 0.972 | locus YJL164C, strain tpk1, stronger effect = lower value 1.01 | locus YJL166W, strain qcr8, stronger effect = lower value 0.941 | locus YJL168C, strain set2, stronger effect = lower value 1 | locus YJL187C, strain SWE1 (second series), stronger effect = lower value 0.988 | [8] 0.989 | locus YJR066W, strain TOR1, stronger effect = lower value 0.993 | [9] 0.988 | locus YKL009W, strain mrt4, stronger effect = lower value 0.958 | locus YKL068W, stronger effect = lower value 0.995 | locus YKL085W, strain MDH1 (second series), stronger effect = lower value 0.983 | locus YKL085W, strain MDH1, stronger effect = lower value 0.983 | locus YKL160W, strain elf1, stronger effect = lower value 0.981 | locus YKL190W, strain CNB1, stronger effect = lower value 1.01 | locus YKR001C, strain vps1, stronger effect = lower value 1 | locus YKR091W, strain srl3, stronger effect = lower value 0.964 | locus YLL001W, strain dnm1, stronger effect = lower value 0.931 | locus YLL026W, stronger effect = lower value 0.983 | locus YLL041C, strain sdh2, stronger effect = lower value 0.991 | locus YLR027C, strain aat2, stronger effect = lower value 0.983 | [10] 0.944 | locus YLR058C, strain SHM2, stronger effect = lower value 1.01 | locus YLR102C, strain apc9, stronger effect = lower value 0.995 | locus YLR113W, strain HOG1, stronger effect = lower value 1.05 | locus YLR221C, strain rsa3, stronger effect = lower value 1.02 | locus YLR258W, strain gsy2, stronger effect = lower value 0.991 | locus YLR262C, strain YPT6 (second series), stronger effect = lower value 0.951 | [11] 0.988 | locus YLR268W, strain sec22, stronger effect = lower value 0.985 | locus YLR320W, strain mms22, stronger effect = lower value 1.01 | locus YLR330W, strain CHS5, stronger effect = lower value 1.01 | locus YLR342W, strain FKS1 (second series), stronger effect = lower value 0.999 | locus YLR342W, strain FKS1, stronger effect = lower value 0.958 | locus YLR357W, strain rsc2, stronger effect = lower value 0.977 | locus YLR370C, strain arc18, stronger effect = lower value 0.997 | locus YLR371W, strain rom2, stronger effect = lower value 0.996 | locus YLR384C, strain iki3, stronger effect = lower value 0.976 | locus YLR418C, strain cdc73, stronger effect = lower value 0.977 | locus YML016C, strain PPZ1, stronger effect = lower value 1.01 | locus YML032C, strain rad52, stronger effect = lower value 0.988 | locus YML120C, strain ndi1, stronger effect = lower value 0.98 | locus YML124C, strain tub3, stronger effect = lower value 0.989 | locus YMR058W, strain fet3, stronger effect = lower value 0.975 | locus YMR078C, strain ctf18, stronger effect = lower value 0.999 | locus YMR125W, strain sto1, stronger effect = lower value 0.969 | locus YMR129W, stronger effect = lower value 0.986 | locus YMR205C, strain PFK2, stronger effect = lower value 0.982 | locus YMR223W, strain ubp8, stronger effect = lower value 0.997 | locus YMR231W, strain pep5, stronger effect = lower value 0.978 | [12] 1.06 | locus YNL067W, strain RPL9B, stronger effect = lower value 0.992 | locus YNL071W, strain lat1, stronger effect = lower value 0.995 | [13] 0.987 | locus YNL183C, strain NPR1, stronger effect = lower value 0.988 | locus YNL209W, strain ssb2, stronger effect = lower value 0.993 | locus YNL233W, strain BNI4, stronger effect = lower value 1.01 | locus YNL248C, strain rpa49, stronger effect = lower value 0.995 | locus YNL250W, strain rad50, stronger effect = lower value 0.994 | locus YNL271C, strain bni1, stronger effect = lower value 1 | locus YNL298W, strain CLA4, stronger effect = lower value 0.995 | locus YNL307C, strain MCK1, stronger effect = lower value 0.992 | locus YNL322C, strain KRE1 (second series), stronger effect = lower value 0.961 | locus YNR049C, strain mso1, stronger effect = lower value 0.987 | locus YNR052C, strain pop2, stronger effect = lower value 0.999 | locus YOL012C, strain htz1 0.884 | locus YOL147C, strain pex11, stronger effect = lower value 0.994 | locus YOR001W, strain rrp6, stronger effect = lower value 0.979 | locus YOR061W, strain CKA2, stronger effect = lower value 1.01 | locus YOR069W, strain VPS5, stronger effect = lower value 1 | locus YOR070C, strain gyp1, stronger effect = lower value 0.992 | locus YOR080W, strain dia2, stronger effect = lower value 0.965 | locus YOR083W, strain WHI5, stronger effect = lower value 0.94 | locus YOR106W, strain vam3, stronger effect = lower value 0.945 | locus YOR136W, strain idh2, stronger effect = lower value 0.983 | locus YOR144C, strain elg1, stronger effect = lower value 0.989 | locus YOR184W, strain ser1, stronger effect = lower value 0.993 | locus YOR231W, strain MKK1, stronger effect = lower value 1.04 | locus YOR265W, strain rbl2, stronger effect = lower value 0.987 | locus YOR270C, strain vph1, stronger effect = lower value 1 | locus YOR290C, strain snf2, stronger effect = lower value 1.01 | locus YOR316C, strain cot1, stronger effect = lower value 0.997 | locus YPL051W, strain arl3, stronger effect = lower value 0.998 | [14] 1.01 | locus YPL078C, strain atp4, stronger effect = lower value 0.954 | locus YPL106C, strain sse1, stronger effect = lower value 1 | locus YPL240C, strain hsp82, stronger effect = lower value 0.985 | locus YPL256C, strain CLN2, stronger effect = lower value 1.08 | locus YPR119W, strain clb2, stronger effect = lower value 0.998 | locus YPR141C, strain kar3, stronger effect = lower value 0.976 | locus YPR163C, strain tif3, stronger effect = lower value 0.987 | locus YPR167C, strain met16, stronger effect = lower value 0.991 | strain wtn01, stronger effect = lower value 0.973

O=C(CNc1cccc(Cl)c1)c1ccc(Cl)cc1
active: [6] 0.935 | locus YJL187C, strain SWE1, stronger effect = lower value 0.933
inactive: locus YAL013W, strain DEP1, stronger effect = lower value 0.971 | [1] 0.933 | locus YCL061C, strain MRC1, stronger effect = lower value 0.975 | [2] 0.952 | [3] 0.948 | locus YDR150W, strain NUM1, stronger effect = lower value 0.89 | [4] 0.954 | [5] 0.945 | [7] 0.766 | locus YHR087W, strain rtc3, stronger effect = lower value 0.923 | [8] 0.98 | [9] 0.936 | [10] 0.954 | locus YLR058C, strain SHM2 (second series), stronger effect = lower value 0.953 | locus YLR085C, strain ARP6, stronger effect = lower value 0.801 | [11] 0.898 | locus YML094W, strain GIM5, stronger effect = lower value 0.938 | locus YMR219W, strain ESC1, stronger effect = lower value 0.964 | locus YMR263W, strain SAP30, stronger effect = lower value 0.908 | [12] 0.862 | locus YNL128W, strain TEP1, stronger effect = lower value 0.973 | [13] 0.97 | locus YNL298W, strain CLA4 (second series), stronger effect = lower value 0.937 | locus YNL322C, strain KRE1, stronger effect = lower value 0.951 | locus YNR030W, strain Alg12, stronger effect = lower value 0.89 | [14] 0.832 | locus YPL241C, strain CIN2, stronger effect = lower value 0.899 | locus YPR135W, strain CTF4, stronger effect = lower value 0.824
